Test results taken from PubChem BioAssay (Tox21).
Values without a mark were called inactive. Records with an inconclusive call do not appear. A call without a number means that no potency is given here. Calls of active or inactive are those of the source. The call rests on the fitted dose curve.

What follows are compounds tested against Acetylcholinesterase (Homo sapiens) (UniProt P22303) (assay: Acetylcholinesterase (AChE) small molecule antagonists: colormetric cell-based qHTS assay (AID 1347395; further: nearly all actives have a fitted effect of over 30% in size; further: potency means the concentration at half of the fitted maximal effect)). Conditions: SH-SY5Y cells AChE activity, colorimetric (Ellman); series mostly up to 115 µM.
Sequence of Acetylcholinesterase (Homo sapiens) (P22303 whole entry, looked up): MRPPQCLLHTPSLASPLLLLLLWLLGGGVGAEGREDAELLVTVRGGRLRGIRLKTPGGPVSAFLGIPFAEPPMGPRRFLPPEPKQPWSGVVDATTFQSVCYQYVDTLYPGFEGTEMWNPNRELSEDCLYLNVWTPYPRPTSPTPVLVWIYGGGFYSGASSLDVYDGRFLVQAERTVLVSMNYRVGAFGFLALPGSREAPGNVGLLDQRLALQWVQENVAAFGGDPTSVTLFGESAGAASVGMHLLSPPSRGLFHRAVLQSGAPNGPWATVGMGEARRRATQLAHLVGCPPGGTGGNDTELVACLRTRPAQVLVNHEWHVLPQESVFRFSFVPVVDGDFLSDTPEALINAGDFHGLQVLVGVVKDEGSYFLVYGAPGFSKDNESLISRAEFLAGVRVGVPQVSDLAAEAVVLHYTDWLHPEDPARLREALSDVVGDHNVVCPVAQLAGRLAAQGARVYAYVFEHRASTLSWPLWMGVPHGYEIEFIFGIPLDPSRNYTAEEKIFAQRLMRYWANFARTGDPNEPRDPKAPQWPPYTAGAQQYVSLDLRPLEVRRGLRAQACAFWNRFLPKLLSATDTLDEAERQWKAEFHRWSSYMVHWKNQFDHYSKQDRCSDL
Procedure, shortened: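 Quantitative HTS in attached SH-SY5Y cells: 30 min compound exposure, then 90 min with acetylthiocholine and DTNB at 37 C; colour from thiocholine reports AChE activity.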
In the case of `CCc1nccnc1C`, the Potency is reported as “inactive”.
For `CCc1ccc(C=O)cc1`, the Potency was “inactive”.
With `C#C[C@]1(OC(C)=O)CC[C@H]2[C@@H]3CCC4=C/C(=N/O)CC[C@@H]4[C@H]3CC[C@@]21CC` the Potency was “inactive”.
For `CCOc1ccccc1O`, the Potency was “inactive”.
With `CCOc1ccccc1OCC` the Potency was “inactive”.
For `COc1cc(C=C2CCC/C(=C\c3ccc(O)c(OC)c3)C2=O)ccc1O`, the Potency was “inactive”.
For `O=C(O)C(O)[C@H](O)[C@@H](O)[C@H](O)[C@H](O)CO` (stereo partly drawn), the Potency was “inactive”.
`CCC1(C)C(=O)N(Cl)C(=O)N1Cl` (stereo not drawn) was tested, and the Potency was “inactive”.
For `CC(=O)Nc1ccc(S(N)(=O)=O)cc1`, the Potency was “inactive”.
`OCCNCc1ccccc1` was tested, and the Potency was “inactive”.
`O=C(O)CNC(=O)c1ccc([N+](=O)[O-])cc1` was tested, and the Potency was “inactive”.
With `CC(=C(CCOC(=O)C(C)C)SSC(CCOC(=O)C(C)C)=C(C)N(C=O)Cc1cnc(C)nc1N)N(C=O)Cc1cnc(C)nc1N` the Potency was “inactive”.
For `CC(NC(CCc1ccccc1)C(=O)O)C(=O)N1C(=O)N(C)CC1C(=O)O` (stereo not drawn), the Potency was “inactive”.
`CC1CNCC(C)O1` (stereo not drawn) was tested, and the Potency was “inactive”.
In the case of `CC(=O)[C@H]1[C@H](C#N)C[C@H]2[C@@H]3CC=C4C[C@@H](O)CC[C@]4(C)[C@H]3CC[C@@]21C`, the Potency is reported as “inactive”.
With `OCCC(F)(F)C(F)(F)C(F)(F)C(F)(F)C(F)(F)C(F)(F)F` the Potency was “inactive”.
In the case of `OC[C@@H](O)[C@H](O)[C@@H](O)[C@@H](O)CO`, the Potency is reported as “inactive”.
In the case of `C/C=C/C=C/COC(=O)C(C)C`, the Potency is reported as “inactive”.
For `C=C(C)CCO`, the Potency was “inactive”.
For `CC(C)c1ccc(C#N)cc1`, the Potency was “inactive”.
For `CCCCCCCCN1CCCC1=O`, the Potency was “inactive”.
For `CN=C(NC#N)NCCSCc1csc(N=C(N)N)n1`, the Potency was “inactive”.
`CN1[C@@H]2CC[C@H]1CC(NC(=O)n1c(=O)[nH]c3ccccc31)C2` (stereo partly drawn) was tested, and the Potency was “inactive”.
For `Cc1cc2c(cc1CC(=O)c1sccc1S(=O)(=O)Nc1onc(C)c1Cl)OCO2`, the Potency was “inactive”.
With `CCC(C)(C)C(=O)O` the Potency was “inactive”.
With `Nc1ncnc2c1ncn2Cc1c(F)cccc1Cl` the Potency was “inactive”.
In the case of `Nc1cc(C(=O)O)c(O)c(S(=O)(=O)O)c1`, the Potency is reported as “inactive”.
`C[C@H](O)C(=O)Nc1c(I)c(C(=O)NC(CO)CO)c(I)c(C(=O)NC(CO)CO)c1I` was tested, and the Potency was “inactive”.
For `CC(=O)Nc1cccc(N)c1`, the Potency was “inactive”.
With `CNC(=O)c1cnn(-c2nc(N)c3ncn([C@@H]4O[C@H](CO)[C@@H](O)[C@H]4O)c3n2)c1` the Potency was “inactive”.
`CC(=O)CC(=O)OC(C)(C)C` was tested, and the Potency was “inactive”.
For `CCN(CC)CCCC(C)Nc1ccnc2cc(Cl)ccc12` (stereo not drawn), the Potency was 9.52 µM (active).
In the case of `O=c1c(O)c(-c2ccc(O)cc2O)oc2cc(O)cc(O)c12`, the Potency is reported as “inactive”.
With `CCCCc1ccc2c(n1)[C@@H](c1ccc(OC)cc1C[C@H](C)C(=O)O)[C@H](C(=O)O)[C@H]2c1ccc2c(c1)OCO2` the Potency was “inactive”.
In the case of `CCCCOCCOC(=O)COc1ccc(Cl)cc1Cl`, the Potency is reported as “inactive”.
With `CC(C(=O)O)c1ccc2c(c1)Cc1cccnc1O2` (stereo not drawn) the Potency was “inactive”.
For `Cc1ccc(C(N)=O)cc1N`, the Potency was “inactive”.
With `O=C(OC(=O)c1ccccc1)c1ccccc1` the Potency was “inactive”.
For `O=C(CS)OCCOC(=O)CS`, the Potency was “inactive”.

Each compound was assayed against Acetylcholinesterase (Homo sapiens) (UniProt P22303) (assay: Acetylcholinesterase (AChE) small molecule antagonists: enzyme-based qHTS assay (AID 1347397; further: nearly all actives have a fitted effect of over 55% in size)). Conditions: Potency: AChE enzyme activity inhibition; outcome: AChE enzyme activity inhibition; series mostly up to 115 µM.
Procedure, shortened: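 rhAChE 50 mU/mL (dispensed) + cpd or DMSO, 30 min RT; add DTNB/acetylthiocholine cocktail, 10 min RT; colorimetric thiocholine readout. qHTS, 1536-well format.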
In the case of `CCc1nccnc1C`, the Potency is reported as “inactive”.
For `CCc1ccc(C=O)cc1`, the Potency was “inactive”.
With `C#C[C@]1(OC(C)=O)CC[C@H]2[C@@H]3CCC4=C/C(=N/O)CC[C@@H]4[C@H]3CC[C@@]21CC` the Potency was “inactive”.
With `CCOc1ccccc1O` the Potency was “inactive”.
In the case of `CCOc1ccccc1OCC`, the Potency is reported as “inactive”.
`COc1cc(C=C2CCC/C(=C\c3ccc(O)c(OC)c3)C2=O)ccc1O` was tested, and the Potency was “inactive”.
With `O=C(O)C(O)[C@H](O)[C@@H](O)[C@H](O)[C@H](O)CO` (stereo partly drawn) the Potency was “inactive”.
In the case of `CCC1(C)C(=O)N(Cl)C(=O)N1Cl` (stereo not drawn), the Potency is reported as “inactive”.
For `CC(=O)Nc1ccc(S(N)(=O)=O)cc1`, the Potency was “inactive”.
`OCCNCc1ccccc1` was tested, and the Potency was “inactive”.
With `O=C(O)CNC(=O)c1ccc([N+](=O)[O-])cc1` the Potency was “inactive”.
In the case of `CC(=C(CCOC(=O)C(C)C)SSC(CCOC(=O)C(C)C)=C(C)N(C=O)Cc1cnc(C)nc1N)N(C=O)Cc1cnc(C)nc1N`, the Potency is reported as “inactive”.
For `CC(NC(CCc1ccccc1)C(=O)O)C(=O)N1C(=O)N(C)CC1C(=O)O` (stereo not drawn), the Potency was “inactive”.
In the case of `CC1CNCC(C)O1` (stereo not drawn), the Potency is reported as “inactive”.
`CC(=O)[C@H]1[C@H](C#N)C[C@H]2[C@@H]3CC=C4C[C@@H](O)CC[C@]4(C)[C@H]3CC[C@@]21C` was tested, and the Potency was “inactive”.
In the case of `OCCC(F)(F)C(F)(F)C(F)(F)C(F)(F)C(F)(F)C(F)(F)F`, the Potency is reported as “inactive”.
`OC[C@@H](O)[C@H](O)[C@@H](O)[C@@H](O)CO` was tested, and the Potency was “inactive”.
For `C/C=C/C=C/COC(=O)C(C)C`, the Potency was “inactive”.
`C=C(C)CCO` was tested, and the Potency was “inactive”.
With `CC(C)c1ccc(C#N)cc1` the Potency was “inactive”.
`CCCCCCCCN1CCCC1=O` was tested, and the Potency was “inactive”.
With `CN=C(NC#N)NCCSCc1csc(N=C(N)N)n1` the Potency was “inactive”.
In the case of `CN1[C@@H]2CC[C@H]1CC(NC(=O)n1c(=O)[nH]c3ccccc31)C2` (stereo partly drawn), the Potency is reported as “inactive”.
With `Cc1cc2c(cc1CC(=O)c1sccc1S(=O)(=O)Nc1onc(C)c1Cl)OCO2` the Potency was “inactive”.
In the case of `CCC(C)(C)C(=O)O`, the Potency is reported as “inactive”.
In the case of `Nc1ncnc2c1ncn2Cc1c(F)cccc1Cl`, the Potency is reported as “inactive”.
In the case of `Nc1cc(C(=O)O)c(O)c(S(=O)(=O)O)c1`, the Potency is reported as “inactive”.
With `C[C@H](O)C(=O)Nc1c(I)c(C(=O)NC(CO)CO)c(I)c(C(=O)NC(CO)CO)c1I` the Potency was “inactive”.
For `CC(=O)Nc1cccc(N)c1`, the Potency was “inactive”.
`CNC(=O)c1cnn(-c2nc(N)c3ncn([C@@H]4O[C@H](CO)[C@@H](O)[C@H]4O)c3n2)c1` was tested, and the Potency was “inactive”.
For `CC(=O)CC(=O)OC(C)(C)C`, the Potency was “inactive”.
In the case of `CCN(CC)CCCC(C)Nc1ccnc2cc(Cl)ccc12` (stereo not drawn), the activity change, negative = inhibition is reported as -3.67% [at 10.5 µM].
For `O=c1c(O)c(-c2ccc(O)cc2O)oc2cc(O)cc(O)c12`, the Potency was “inactive”.
With `CCCCc1ccc2c(n1)[C@@H](c1ccc(OC)cc1C[C@H](C)C(=O)O)[C@H](C(=O)O)[C@H]2c1ccc2c(c1)OCO2` the Potency was “inactive”.
`CCCCOCCOC(=O)COc1ccc(Cl)cc1Cl` was tested, and the Potency was “inactive”.
In the case of `CC(C(=O)O)c1ccc2c(c1)Cc1cccnc1O2` (stereo not drawn), the Potency is reported as “inactive”.
For `Cc1ccc(C(N)=O)cc1N`, the Potency was “inactive”.
In the case of `O=C(OC(=O)c1ccccc1)c1ccccc1`, the Potency is reported as “inactive”.
In the case of `O=C(CS)OCCOC(=O)CS`, the Potency is reported as “inactive”.
